{"source": "paper PMC7819943", "about": "“Rice protein-binding microarrays: a tool to detect cis-acting elements near promoter regions in rice”", "note": "Whole data set: some 35,000 sequences, median “fluorescence intensity (a.u.)” near 10,000, cut for the highest 2% near 52,000. The list comes from a sample in which the highest values are over-represented; it also holds similar and randomly drawn sequences.", "data": [{"molecular_target": "T1, OsWOX13 (Oryza sativa, UniProt Q5QMM3 1-267)", "T1 sequence": "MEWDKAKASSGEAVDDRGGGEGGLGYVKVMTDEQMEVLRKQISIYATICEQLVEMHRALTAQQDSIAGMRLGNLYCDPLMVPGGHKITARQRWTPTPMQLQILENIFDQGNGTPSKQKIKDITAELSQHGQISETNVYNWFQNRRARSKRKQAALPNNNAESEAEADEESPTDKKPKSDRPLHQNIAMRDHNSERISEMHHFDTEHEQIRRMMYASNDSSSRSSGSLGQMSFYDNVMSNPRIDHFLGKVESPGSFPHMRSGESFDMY", "assay": "protein-binding microarray (RPBM); PBS, 2% BSA, 51.3 ng/ul salmon testes DNA, 50 uM zinc acetate, 200 nM TF, 25 C, 1 h; high values mean tight binding", "conditions": "protein: recombinant; tags: N-terminal polyhistidine and DsRed monomer fusion (pET32a); label: CyDye5-dUTP incorporated in the synthesized complementary strand; 3' TTTTT single-stranded linker to array surface; dsDNA, one strand shown", "method_in_brief": "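An Axon 4000B scanner gave the binding signal as per-feature fluorescence intensity in arbitrary units. This followed washing of a custom Agilent array that had been incubated for 1 h at 25 °C with 200 nM protein in PBS, 2% BSA, salmon testes DNA and 50 µM zinc acetate. The proteins were transcription factors fused at the N-terminus to polyhistidine and DsRed, expressed in E. coli BL21-CodonPlus and purified on Ni–NTA.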", "values": [{"sequence": "CGAGATAAATCACGGTAATCACAGCAACAGCAACAGCAACCGGAGTCACCTAGTGCAG", "binding signal": "10400 fluorescence intensity (a.u.)"}, {"sequence": "CTACAATTTATCATAAACTTGATAAAATATAAACAAATTCCGGAGTCACCTAGTGCAG", "binding signal": "4240 fluorescence intensity (a.u.)"}, {"sequence": "TGATGTTTCATCACTAATTTGTATTTGATAACCTGCATATCGGAGTCACCTAGTGCAG", "binding signal": "5260 fluorescence intensity (a.u.)"}, {"sequence": "CTGGATGATTGGATTGATTATGGACAGATTTAAATTTGCTCGGAGTCACCTAGTGCAG", "binding signal": "65500 fluorescence intensity (a.u.)"}, {"sequence": "AGGAATCGGAATTGATTTCATGCACTGATCGATCCATCCACGGAGTCACCTAGTGCAG", "binding signal": "7970 fluorescence intensity (a.u.)"}, {"sequence": "CCGCACCTAAATTGATTGATTATTAATTTAACTGCCGCTCCGGAGTCACCTAGTGCAG", "binding signal": "65500 fluorescence intensity (a.u.)"}, {"sequence": "ATGTTCTTTCTTGATTAGACCATCTGATGCTTTGCGCAGTCGGAGTCACCTAGTGCAG", "binding signal": "4480 fluorescence intensity (a.u.)"}, {"sequence": "CTGATTGATTCGTAATAGTAGAATAGGACATGTTACCATACGGAGTCACCTAGTGCAG", "binding signal": "64500 fluorescence intensity (a.u.)"}, {"sequence": "CCTAATTTGCGTGATTGGATTGGTTGGTTGTGTTGTAATGCGGAGTCACCTAGTGCAG", "binding signal": "65000 fluorescence intensity (a.u.)"}, {"sequence": "CAAGAACCAATAATTTGCAAACTGTAGGGCACAGTTCGATCGGAGTCACCTAGTGCAG", "binding signal": "6920 fluorescence intensity (a.u.)"}, {"sequence": "TGATAATAATCTGTTCAATAATTTATCTTAAACAGGGCCTCGGAGTCACCTAGTGCAG", "binding signal": "11200 fluorescence intensity (a.u.)"}, {"sequence": "TGTGATTGAGGGAGTTAATTAGGACAAGTTAATAAGTGGCCGGAGTCACCTAGTGCAG", "binding signal": "64500 fluorescence intensity (a.u.)"}, {"sequence": "GTGCCATTAATTTTGACTACTACTTGTGTGTCCTATCAAACGGAGTCACCTAGTGCAG", "binding signal": "7280 fluorescence intensity (a.u.)"}, {"sequence": "TTATTTGTTTTGTTTGTGATTTGCTTTATTATCAAAAGTACGGAGTCACCTAGTGCAG", "binding signal": "4600 fluorescence intensity (a.u.)"}, {"sequence": "TAAAATTTGGAACTGAAATTTCTAACATTTCGGGTCCATCCGGAGTCACCTAGTGCAG", "binding signal": "4680 fluorescence intensity (a.u.)"}, {"sequence": "AATAACTGATGACTGTGAATGATTGATACGATGTAGTAGGCGGAGTCACCTAGTGCAG", "binding signal": "65300 fluorescence intensity (a.u.)"}, {"sequence": "ACATTCATATTGATGTTAATGATTCTAGACATATATATCTCGGAGTCACCTAGTGCAG", "binding signal": "4710 fluorescence intensity (a.u.)"}, {"sequence": "ATAAATTTATAGGTAAAACTTTTATATAGATGTTCTTGGTCGGAGTCACCTAGTGCAG", "binding signal": "15300 fluorescence intensity (a.u.)"}, {"sequence": "ATTTAACTGTATAAACAATTAATAACAAGAATTGTGTATACGGAGTCACCTAGTGCAG", "binding signal": "16100 fluorescence intensity (a.u.)"}, {"sequence": "TAGTCTTGATTGATTGGCAGATGACAGCATAATAGCCGTACGGAGTCACCTAGTGCAG", "binding signal": "65200 fluorescence intensity (a.u.)"}, {"sequence": "ATTGTTGCTGCTGCTGGATTGATTAGTGGTTAAGCAGATTCGGAGTCACCTAGTGCAG", "binding signal": "5320 fluorescence intensity (a.u.)"}, {"sequence": "GTTAACTAATTAGGGCGTATGAACAAGTCATCGTGGCAGTCGGAGTCACCTAGTGCAG", "binding signal": "23000 fluorescence intensity (a.u.)"}, {"sequence": "TGTATGCGATTTGATTAAACTTTTAAAATGTTGATTATTACGGAGTCACCTAGTGCAG", "binding signal": "4680 fluorescence intensity (a.u.)"}, {"sequence": "ATGGATATAAATTGATGAGTACAGTCCTGAGAACTGCAAGCGGAGTCACCTAGTGCAG", "binding signal": "32600 fluorescence intensity (a.u.)"}, {"sequence": "GGCTATTAGATTGGTTATAAATGAATTGGAGCCAATAGTGCGGAGTCACCTAGTGCAG", "binding signal": "39100 fluorescence intensity (a.u.)"}, {"sequence": "TTAAATTGTTAATACCTCTGTATATCATCCGATCTACGTACGGAGTCACCTAGTGCAG", "binding signal": "19600 fluorescence intensity (a.u.)"}, {"sequence": "TGCTTGTAATTTCTATAAAATTAGCAGTATTTTGATGCTACGGAGTCACCTAGTGCAG", "binding signal": "9240 fluorescence intensity (a.u.)"}, {"sequence": "TGAGCTATTAGATTGGTTATAGATGAATTGAAGTTAGTAGCGGAGTCACCTAGTGCAG", "binding signal": "14100 fluorescence intensity (a.u.)"}, {"sequence": "ACAGATTAATTAGGCTTAATATATTCATATCGCAGTTTACCGGAGTCACCTAGTGCAG", "binding signal": "50500 fluorescence intensity (a.u.)"}, {"sequence": "ACTGATTGCTGTTGGTCATTCCCGGGCCAGTCCCCACTCCCGGAGTCACCTAGTGCAG", "binding signal": "52400 fluorescence intensity (a.u.)"}, {"sequence": "CAGGCTGCTTAATTACATATATCTAGATATATATATTATTCGGAGTCACCTAGTGCAG", "binding signal": "3870 fluorescence intensity (a.u.)"}, {"sequence": "TACACTAATTAATTAAGCATTAATCGTGGGAAGAGTAACGCGGAGTCACCTAGTGCAG", "binding signal": "47000 fluorescence intensity (a.u.)"}, {"sequence": "CATTTACTAATTTGTTTGCTTGATTGTCCTGGCGAAATTGCGGAGTCACCTAGTGCAG", "binding signal": "40000 fluorescence intensity (a.u.)"}, {"sequence": "TTAAATTTAAATTTGAGATTGATTTTGAGATATTTTCAACCGGAGTCACCTAGTGCAG", "binding signal": "38200 fluorescence intensity (a.u.)"}, {"sequence": "TTTTGCTTGATTGGTGGTCTGATGTATTTGATGAGTGCGACGGAGTCACCTAGTGCAG", "binding signal": "31300 fluorescence intensity (a.u.)"}, {"sequence": "GCACTAGTGATTGGAACAATATTAATTTCAGAAACATTGCCGGAGTCACCTAGTGCAG", "binding signal": "32700 fluorescence intensity (a.u.)"}, {"sequence": "GGACAGATTAACTATCACTTAATTTCAGGTTTCCATGTATCGGAGTCACCTAGTGCAG", "binding signal": "22700 fluorescence intensity (a.u.)"}, {"sequence": "TTGTATAAATTGGCTATTAGATTGGCTATAGATTAATTGGCGGAGTCACCTAGTGCAG", "binding signal": "58900 fluorescence intensity (a.u.)"}, {"sequence": "GCAAATTAACTTAATTAATAAGTTGAGCAGCCTGTAGGCCCGGAGTCACCTAGTGCAG", "binding signal": "58200 fluorescence intensity (a.u.)"}, {"sequence": "GATGTGACTGAAAAGTTGTATGTGTATGACAGGTTGATGTCGGAGTCACCTAGTGCAG", "binding signal": "8260 fluorescence intensity (a.u.)"}, {"sequence": "ATGCTTTGATTGAAATCAAGTACTCTGAAGCTAGTCATTCCGGAGTCACCTAGTGCAG", "binding signal": "56700 fluorescence intensity (a.u.)"}, {"sequence": "TCCCTGAATTTTAGGAGTGATTGGACCTAAAGTTGAGGAGCGGAGTCACCTAGTGCAG", "binding signal": "17200 fluorescence intensity (a.u.)"}, {"sequence": "CTTTAATTACCACCCGATCTCACCAACAAGCGGGGCAGCTCGGAGTCACCTAGTGCAG", "binding signal": "20400 fluorescence intensity (a.u.)"}, {"sequence": "GTAGTGAATGGCTGCCTAATTTTGTGCATTAACCATGGTGCGGAGTCACCTAGTGCAG", "binding signal": "5100 fluorescence intensity (a.u.)"}]}]}
